Experimental data from the supplement of paper PMC10849652.
The full data set covers some 7,900 targets. This sample favours those with a hit. About 0.6% of all pairs of compound and target were hits. Values without a mark were called inactive.

Compound: C1=CC=C(C=C1)[C@H](COC2=CC3=C(C=C2)NC(=O)N3)NC(=O)C4=CC=CN(C4=O)CC5=CC(=C(C=C5)F)F
Test: log2 fold change, soluble protein after heating vs DMSO (PISA); higher = thermal stabilisation; K562 cells, 10 uM, 30 min; active = over 0.2 and 3.5 SD of the protein, either way, in both replicates (recomputed)
How it was run: (§1)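 Aliquots of K562 cells (2×10^6 cells/mL) treated with 10 μM compound for 30 min were heated for 3 min over 48°C-58°C. After pooling and extraction in PBS with 0.5% NP-40 at 4°C, soluble protein from a 21,000xg, 90 min spin was quantified by TMTpro 16plex LC-MS/MS with channel sums equalised. Thermal stability is expressed against control samples, from duplicates, as a log2 fold change.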

Sequence of UniProt Q8TC12 (Q8TC12 whole entry, looked up): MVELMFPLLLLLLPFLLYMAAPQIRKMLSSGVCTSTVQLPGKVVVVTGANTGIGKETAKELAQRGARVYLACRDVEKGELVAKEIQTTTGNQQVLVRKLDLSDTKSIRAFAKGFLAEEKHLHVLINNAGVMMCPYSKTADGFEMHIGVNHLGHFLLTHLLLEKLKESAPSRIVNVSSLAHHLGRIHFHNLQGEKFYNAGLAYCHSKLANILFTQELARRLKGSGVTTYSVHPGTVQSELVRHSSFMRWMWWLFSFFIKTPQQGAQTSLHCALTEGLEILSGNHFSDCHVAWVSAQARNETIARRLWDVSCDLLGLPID
Sequence of UniProt Q5JTH9 (Q5JTH9 whole entry, looked up): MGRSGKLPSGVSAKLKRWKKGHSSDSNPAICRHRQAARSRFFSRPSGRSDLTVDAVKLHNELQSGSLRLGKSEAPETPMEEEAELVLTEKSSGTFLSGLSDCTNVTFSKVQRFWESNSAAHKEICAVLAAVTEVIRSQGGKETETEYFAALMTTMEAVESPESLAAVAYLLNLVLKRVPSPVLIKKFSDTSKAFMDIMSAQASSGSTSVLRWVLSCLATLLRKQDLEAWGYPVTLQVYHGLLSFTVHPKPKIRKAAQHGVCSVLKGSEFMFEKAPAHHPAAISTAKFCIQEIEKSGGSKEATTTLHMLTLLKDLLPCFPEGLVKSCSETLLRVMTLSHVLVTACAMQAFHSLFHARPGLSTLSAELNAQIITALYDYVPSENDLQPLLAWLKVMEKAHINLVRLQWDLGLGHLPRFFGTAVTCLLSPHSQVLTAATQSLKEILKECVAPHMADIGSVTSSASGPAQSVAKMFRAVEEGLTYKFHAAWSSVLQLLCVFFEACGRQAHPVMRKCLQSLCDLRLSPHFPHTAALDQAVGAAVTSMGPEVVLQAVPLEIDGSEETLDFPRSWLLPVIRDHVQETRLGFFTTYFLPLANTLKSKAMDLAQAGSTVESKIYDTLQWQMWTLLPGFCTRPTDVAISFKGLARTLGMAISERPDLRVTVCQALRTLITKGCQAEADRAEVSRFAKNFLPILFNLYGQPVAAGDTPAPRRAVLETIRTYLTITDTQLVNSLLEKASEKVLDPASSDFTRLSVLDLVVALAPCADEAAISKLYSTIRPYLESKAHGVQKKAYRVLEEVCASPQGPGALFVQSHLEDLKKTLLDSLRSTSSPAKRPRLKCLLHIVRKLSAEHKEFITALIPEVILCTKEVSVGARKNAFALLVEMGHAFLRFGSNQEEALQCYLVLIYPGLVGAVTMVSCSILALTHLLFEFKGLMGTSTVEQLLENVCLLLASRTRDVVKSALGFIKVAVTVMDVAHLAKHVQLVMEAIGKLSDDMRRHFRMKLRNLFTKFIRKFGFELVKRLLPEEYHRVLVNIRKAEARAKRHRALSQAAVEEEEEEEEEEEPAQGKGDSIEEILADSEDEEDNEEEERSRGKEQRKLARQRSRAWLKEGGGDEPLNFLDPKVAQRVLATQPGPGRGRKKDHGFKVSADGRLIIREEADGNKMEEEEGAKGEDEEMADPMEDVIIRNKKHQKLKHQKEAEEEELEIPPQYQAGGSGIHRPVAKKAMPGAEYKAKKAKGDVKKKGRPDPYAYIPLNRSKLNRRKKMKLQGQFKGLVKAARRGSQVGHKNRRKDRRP
Sequence of UniProt O15127 (O15127 whole entry, looked up): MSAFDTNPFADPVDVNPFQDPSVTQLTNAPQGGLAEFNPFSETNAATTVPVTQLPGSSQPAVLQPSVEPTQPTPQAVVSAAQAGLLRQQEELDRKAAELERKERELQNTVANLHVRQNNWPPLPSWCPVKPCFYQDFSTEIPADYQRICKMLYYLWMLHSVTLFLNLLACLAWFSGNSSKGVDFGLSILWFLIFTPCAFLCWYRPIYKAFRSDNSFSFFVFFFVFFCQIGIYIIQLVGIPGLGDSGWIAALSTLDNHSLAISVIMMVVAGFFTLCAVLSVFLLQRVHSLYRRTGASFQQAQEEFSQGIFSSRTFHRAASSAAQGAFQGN
Sequence of UniProt Q8WZA2 (Q8WZA2 whole entry, looked up): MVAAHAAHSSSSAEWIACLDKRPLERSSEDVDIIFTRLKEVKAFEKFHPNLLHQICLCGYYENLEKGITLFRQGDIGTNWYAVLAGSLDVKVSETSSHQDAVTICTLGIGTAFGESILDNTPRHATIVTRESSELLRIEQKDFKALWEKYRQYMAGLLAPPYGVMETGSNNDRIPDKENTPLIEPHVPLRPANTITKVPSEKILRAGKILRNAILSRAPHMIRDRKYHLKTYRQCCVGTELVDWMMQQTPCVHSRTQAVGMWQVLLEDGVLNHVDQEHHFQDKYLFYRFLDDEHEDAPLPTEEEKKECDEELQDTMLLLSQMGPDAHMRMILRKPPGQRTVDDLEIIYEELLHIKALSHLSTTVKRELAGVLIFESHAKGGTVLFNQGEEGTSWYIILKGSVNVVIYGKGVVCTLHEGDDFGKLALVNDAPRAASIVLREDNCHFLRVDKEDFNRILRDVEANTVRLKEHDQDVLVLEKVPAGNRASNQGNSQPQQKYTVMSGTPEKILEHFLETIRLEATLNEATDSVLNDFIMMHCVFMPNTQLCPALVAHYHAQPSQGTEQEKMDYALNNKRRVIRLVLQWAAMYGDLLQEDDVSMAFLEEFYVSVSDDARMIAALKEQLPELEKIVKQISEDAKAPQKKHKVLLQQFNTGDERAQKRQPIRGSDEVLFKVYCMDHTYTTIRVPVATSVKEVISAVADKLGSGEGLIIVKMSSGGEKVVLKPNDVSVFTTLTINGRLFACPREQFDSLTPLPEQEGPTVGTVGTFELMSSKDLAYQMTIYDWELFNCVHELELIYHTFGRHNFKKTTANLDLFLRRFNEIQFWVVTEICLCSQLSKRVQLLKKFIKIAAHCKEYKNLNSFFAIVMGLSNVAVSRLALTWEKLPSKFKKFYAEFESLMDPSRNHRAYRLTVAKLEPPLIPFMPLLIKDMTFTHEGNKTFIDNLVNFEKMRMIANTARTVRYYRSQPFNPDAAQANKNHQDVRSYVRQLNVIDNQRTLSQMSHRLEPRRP
Sequence of UniProt Q96IZ7 (Q96IZ7 whole entry, looked up): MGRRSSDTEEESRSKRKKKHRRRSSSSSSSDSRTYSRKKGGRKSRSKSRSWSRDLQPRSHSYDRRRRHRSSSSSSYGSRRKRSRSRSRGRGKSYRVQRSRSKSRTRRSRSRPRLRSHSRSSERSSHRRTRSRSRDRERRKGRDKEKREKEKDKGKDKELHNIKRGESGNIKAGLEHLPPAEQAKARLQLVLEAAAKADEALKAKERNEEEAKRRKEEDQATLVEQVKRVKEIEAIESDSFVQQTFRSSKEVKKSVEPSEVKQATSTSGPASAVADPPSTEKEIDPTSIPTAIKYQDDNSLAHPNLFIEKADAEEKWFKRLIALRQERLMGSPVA
Sequence of UniProt Q14151 (Q14151 whole entry, looked up): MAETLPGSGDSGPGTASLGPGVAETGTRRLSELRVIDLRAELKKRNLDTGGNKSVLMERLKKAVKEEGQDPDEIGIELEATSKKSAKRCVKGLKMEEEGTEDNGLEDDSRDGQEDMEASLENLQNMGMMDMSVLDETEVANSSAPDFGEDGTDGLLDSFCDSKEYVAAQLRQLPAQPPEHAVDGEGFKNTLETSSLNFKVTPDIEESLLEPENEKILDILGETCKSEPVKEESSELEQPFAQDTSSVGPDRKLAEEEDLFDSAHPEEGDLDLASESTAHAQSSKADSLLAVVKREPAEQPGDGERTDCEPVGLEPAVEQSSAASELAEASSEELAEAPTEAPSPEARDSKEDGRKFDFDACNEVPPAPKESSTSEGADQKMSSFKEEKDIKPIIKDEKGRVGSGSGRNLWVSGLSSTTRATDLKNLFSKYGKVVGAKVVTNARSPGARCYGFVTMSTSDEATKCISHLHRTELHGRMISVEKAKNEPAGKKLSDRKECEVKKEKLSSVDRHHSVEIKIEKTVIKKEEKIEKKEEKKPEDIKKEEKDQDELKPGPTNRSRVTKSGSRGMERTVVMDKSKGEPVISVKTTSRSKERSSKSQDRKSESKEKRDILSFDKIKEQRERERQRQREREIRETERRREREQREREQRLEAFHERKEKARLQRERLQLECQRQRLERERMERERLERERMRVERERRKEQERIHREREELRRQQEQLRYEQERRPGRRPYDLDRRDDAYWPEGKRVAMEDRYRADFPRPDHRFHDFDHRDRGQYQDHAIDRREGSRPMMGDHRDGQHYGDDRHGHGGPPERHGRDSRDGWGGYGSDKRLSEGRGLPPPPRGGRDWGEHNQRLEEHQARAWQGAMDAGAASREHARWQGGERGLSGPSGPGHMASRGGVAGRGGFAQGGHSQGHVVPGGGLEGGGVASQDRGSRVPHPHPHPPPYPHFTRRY
Sequence of UniProt Q9NQG5 (Q9NQG5 whole entry, looked up): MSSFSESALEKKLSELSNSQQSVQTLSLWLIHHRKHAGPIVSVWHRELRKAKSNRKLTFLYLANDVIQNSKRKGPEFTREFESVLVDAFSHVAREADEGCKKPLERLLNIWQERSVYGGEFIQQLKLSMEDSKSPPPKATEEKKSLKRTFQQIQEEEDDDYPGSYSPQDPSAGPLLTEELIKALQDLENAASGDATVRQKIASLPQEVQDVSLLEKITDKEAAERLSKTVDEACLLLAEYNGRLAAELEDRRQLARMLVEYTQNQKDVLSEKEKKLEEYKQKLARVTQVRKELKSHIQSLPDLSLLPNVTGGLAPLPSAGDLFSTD
Sequence of UniProt Q8WXD2 (Q8WXD2 whole entry, looked up): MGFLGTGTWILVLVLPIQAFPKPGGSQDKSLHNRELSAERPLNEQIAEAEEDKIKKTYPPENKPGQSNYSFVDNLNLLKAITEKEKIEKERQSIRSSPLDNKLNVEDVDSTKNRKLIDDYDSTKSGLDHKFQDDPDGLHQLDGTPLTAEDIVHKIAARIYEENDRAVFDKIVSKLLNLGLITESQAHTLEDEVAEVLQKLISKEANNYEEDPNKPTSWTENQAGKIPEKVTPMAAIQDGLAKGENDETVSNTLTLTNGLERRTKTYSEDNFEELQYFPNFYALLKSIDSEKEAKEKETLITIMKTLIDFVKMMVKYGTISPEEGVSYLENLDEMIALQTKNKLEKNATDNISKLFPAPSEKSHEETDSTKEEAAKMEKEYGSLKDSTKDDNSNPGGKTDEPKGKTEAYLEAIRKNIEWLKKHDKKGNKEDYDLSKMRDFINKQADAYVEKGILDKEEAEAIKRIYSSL

| Target | log2 fold change |
| --- | --- |
| RBM12 (UniProt Q9NTZ6) | -0.039 |
| SCAMP2 (UniProt O15127) | 0.061 |
| RNF26 (UniProt Q9BY78) | 0.005 |
| RPS12 (UniProt P25398) | 0.032 |
| RAPGEF4 (UniProt Q8WZA2) | -0.038 |
| ROMO1 (UniProt P60602) | 0.045 |
| SDHAF4 (UniProt Q5VUM1) | 0.053 |
| RSRC1 (UniProt Q96IZ7) | -0.002 |
| SDCBP isoform 2 (UniProt O00560) | -0.08 |
| SCG3 (UniProt Q8WXD2) | 0.131 |
| RBMY1E (UniProt A6NEQ0) | 0.063 |
| RABGAP1L isoform 5 (UniProt Q5R372) | 0.027 |
| RAB5C isoform 2 (UniProt P51148) | -0.007 |
| RUNX1 isoform 8 (UniProt Q01196) | -0.042 |
| RPS4X (UniProt P62701) | 0.105 |
| SLC12A9 (UniProt Q9BXP2) | 0.013 |
| RDH11 (UniProt Q8TC12) | 0.258 |
| SESN2 (UniProt P58004) | -0.03 |
| SEMG2 (UniProt Q02383) | 0.038 |
| S100A10 (UniProt P60903) | 0.651 |
| RBM48 isoform 2 (UniProt Q5RL73) | 0.008 |
| SAMD4B (UniProt Q5PRF9) | 0.107 |
| RRP12 (UniProt Q5JTH9) | -0.015 |
| SERINC1 (UniProt Q9NRX5) | 0.021 |
| RAB5IF isoform 5 (UniProt Q9BUV8) | 0.003 |
| SF3B5 (UniProt Q9BWJ5) | 0.056 |
| RPS16 (UniProt P62249) | 0.049 |
| SAFB2 (UniProt Q14151) | 0.051 |
| RPRD1B (UniProt Q9NQG5) | -0.006 |

Compound: CC1=C(SC2=C1C(=N[C@H](C3=NN=C(N32)C)CC(=O)N)C4=CC=C(C=C4)Cl)C
Test: as above
How it was run: as §1

| Target | log2 fold change |
| --- | --- |
| RBM12 (UniProt Q9NTZ6) | 0.023 |
| SCAMP2 (UniProt O15127) | 0.026 |
| RPS12 (UniProt P25398) | -0.092 |
| SDC3 (UniProt O75056) | -0.012 |
| SAP30 (UniProt O75446) | -0.006 |
| RAPGEF4 (UniProt Q8WZA2) | 0.152 |
| ROMO1 (UniProt P60602) | -0.061 |
| SDHAF4 (UniProt Q5VUM1) | 0.16 |
| SH2D1B (UniProt O14796) | 0.205 |
| RSRC1 (UniProt Q96IZ7) | -0.019 |
| RUFY3 isoform 3 (UniProt Q7L099) | -0.004 |
| SCG3 (UniProt Q8WXD2) | 0.034 |
| RBM6 (UniProt P78332) | -0.075 |
| RBMY1E (UniProt A6NEQ0) | -0.02 |
| RABGAP1L isoform 5 (UniProt Q5R372) | 0.027 |
| RAB5C isoform 2 (UniProt P51148) | -0.009 |
| SIK3 (UniProt H0Y4E8) | 0.034 |
| RPS4X (UniProt P62701) | -0.255 |
| SLC12A9 (UniProt Q9BXP2) | -0.002 |
| RDH11 (UniProt Q8TC12) | 0.06 |
| SESN2 (UniProt P58004) | -0.031 |
| SEMG2 (UniProt Q02383) | 0.063 |
| S100A10 (UniProt P60903) | 0.061 |
| RBM48 isoform 2 (UniProt Q5RL73) | 0.058 |
| SAMD4B (UniProt Q5PRF9) | -0.027 |
| RRP12 (UniProt Q5JTH9) | -0.068 |
| RAB5IF isoform 5 (UniProt Q9BUV8) | 0.101 |
| RPS16 (UniProt P62249) | -0.149 |
| SAFB2 (UniProt Q14151) | -0.087 |
| RPRD1B (UniProt Q9NQG5) | 0.06 |

Compound: CC1=C2C(=CC=C1)N=C(N(C2=O)C3=CC=CC=C3C)CN4C=NC5=C(N=CN=C54)N
Test: as above
How it was run: as §1

| Target | log2 fold change |
| --- | --- |
| RBM12 (UniProt Q9NTZ6) | 0.077 |
| SCAMP2 (UniProt O15127) | -0.041 |
| RNF26 (UniProt Q9BY78) | -0.104 |
| RPS12 (UniProt P25398) | -0.066 |
| SDC3 (UniProt O75056) | 0.071 |
| RMDN2 isoform 2 (UniProt Q96LZ7) | 0.164 |
| SAP30 (UniProt O75446) | -0.002 |
| RAPGEF4 (UniProt Q8WZA2) | 0.268 |
| SH2D1B (UniProt O14796) | -0.047 |
| RSRC1 (UniProt Q96IZ7) | 0.079 |
| RUFY3 isoform 3 (UniProt Q7L099) | 0.061 |
| SCG3 (UniProt Q8WXD2) | 0.09 |
| RAB5C isoform 2 (UniProt P51148) | -0.022 |
| RUNX1 isoform 8 (UniProt Q01196) | 0.025 |
| SIK3 (UniProt H0Y4E8) | 0.025 |
| RPS4X (UniProt P62701) | -0.232 |
| SLC12A9 (UniProt Q9BXP2) | 0.014 |
| RDH11 (UniProt Q8TC12) | 0.266 |
| SESN2 (UniProt P58004) | 0.067 |
| RRP12 (UniProt Q5JTH9) | 0.045 |
| SERINC1 (UniProt Q9NRX5) | 0.027 |
| RAB5IF isoform 5 (UniProt Q9BUV8) | 0.024 |
| SF3B5 (UniProt Q9BWJ5) | -0.032 |
| RPS16 (UniProt P62249) | -0.192 |
| SAFB2 (UniProt Q14151) | -0.103 |
| RPRD1B (UniProt Q9NQG5) | 0.043 |
